# High-throughput results (PubChem)
# SW480 rerep: DNA re-replication induction in SW480 cells; AID 624297; SW480 DNA re-replication, Hoechst DNA content imaging, 48 h; Potency, µM (doses to about 46.1 µM), for inactives: top-dose re-replication activation, most hits filed as activators; hit rate 1.8% among 340,000; note: % of control where 0% means no effect; nearly all actives have a fitted effect of over 55% in size
#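 Quantitative HTS format with DMSO vehicle controls; 48 hr drug incubation at 37 C, then 40 min Hoechst staining and scanning imager measurement at 405 nm excitation.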
# MCF10A rereplic: inducers of DNA re-replication in MCF 10A breast cells. MCF 10A DNA re-replication, Hoechst nuclear intensity, 48 h. Potency, µM (top dose mostly 46.1 µM), for the others: top-dose activity, positive = re-replication, usual class: activators. hit rate 2.9% among 350,000. AID 624296; note: % of control where 0% means no effect; nearly all actives have a fitted effect of over 50% in size
# KB-V1 MDR tox: kills drug-selected multidrug resistant KB-V1 cells; Potency, µM (highest dose often 46.1 µM), most hits filed as cytotoxic; KB-V1 MDR cells viability, CellTiter-Glo, 72 h; hit rate 3.4% among 400,000; AID 1347076; note: % is set by controls: 0 for no effect and ±100 for the full control effect; nearly all actives have a fitted effect of over 60% in size
#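 Compound-treated KB-V1 multidrug-resistant cells, 72 h, 37 degrees C; viability by CellTiter-Glo. Fitted qHTS curves give the values.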
# KB-3-1 tox: kills parental KB-3-1 adenocarcinoma cells; KB-3-1 viability, CellTiter-Glo ATP luminescence, 72 h; Potency, µM (top dose mostly 46.1 µM), hits mostly cytotoxic; hit rate 1.4% among 400,000; AID 1347075; note: % is set by controls: 0 for no effect and ±100 for the full control effect; nearly all actives have a fitted effect of over 60% in size
#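 Using CellTiter-Glo luminescence, growth of non-resistant KB-3-1 adenocarcinoma cells is assessed 72 h after pin-tool compound addition at 37 °C. Normalized responses across the concentration series yield fitted curves.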
# TSG101-PTAP inh: blocks PTAP/TSG101 interaction to inhibit HIV-1 budding | Q99816 | AID 493005 | Potency, µM (titrated, usually from 115 µM), without a hit: at the top dose activity change, negative = inhibition, most hits filed as inhibitors | Fluorescence polarization, FITC-PTAP peptide / Tsg101 binding | 340,000 tested, under 10 active; active = well fitted inhibition curve with a large enough effect in the main read-out, with a control signal flat, not every such curve was filed as active; inconclusive = small, poorly fitted or top-dose-only effect, or effect the other way, or a change in a side signal; inactive = no such curve, though single readings can be large or run the other way; note: % of control where 0% means no effect
#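 Fluorescence anisotropy tracks displacement of a FITC-tagged PTAP peptide (50 nM) from the Tsg101 binding domain (10 uM), following a 20 min room-temperature incubation at pH 7.5.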
# RGS4 inhibitor: human RGS4 inhibition | Transcreener GDP fluorescence polarization, RGS4-accelerated GTP hydrolysis | Potency, µM (doses to about 114 µM), inactives show at the top dose activity change, negative = inhibition, actives largely listed as inhibitors | hit rate 0.039% among 390,000; note: % is set by controls: 0 for no effect and ±100 for the full control effect; nearly all actives have a fitted effect of over 75% in size
# Target sequence (P49798 whole entry, looked up): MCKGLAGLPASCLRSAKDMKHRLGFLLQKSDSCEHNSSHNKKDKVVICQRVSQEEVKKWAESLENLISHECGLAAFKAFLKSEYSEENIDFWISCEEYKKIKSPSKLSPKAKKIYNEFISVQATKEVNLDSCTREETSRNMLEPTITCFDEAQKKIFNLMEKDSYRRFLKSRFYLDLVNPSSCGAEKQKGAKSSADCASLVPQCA
#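 MLSMR compounds (23 nl, pin-transferred) preincubated 10 min at room temperature with a 500nM (2x) first reagent, then RGS4 at 900nM (2x) plus Transcreener GDP mix added; fluorescence polarization (620/688 nm) read before and after 90 min at 30 °C.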
# An asterisk follows results filed as active; i = inactive; ? = inconclusive; . = not tested or not shown; [ ] = remark or other dose. An excerpt weighted towards active compounds, which were near 6.6% of everything screened. Unless noted, calls come from the whole dose curve; as a rule, active = well fitted curve in the direction sought with a large enough effect; inconclusive = small, poorly fitted or top-dose-only effect, or another doubt; inactive = no such curve, though single readings can be large; an effect the other way counts as inactive or inconclusive. Potency is the fitted concentration of half-maximal effect.
SMILES,SW480 rerep,MCF10A rereplic,KB-V1 MDR tox,KB-3-1 tox,TSG101-PTAP inh,RGS4 inhibitor
CC(OCc1ccccc1)C(NC(=O)OC(C)(C)C)C(=O)NC1COC2CC(n3ccc(=O)[nH]c3=O)OC12 (centres undefined),.,.,.,.,.,1%
O=C(C[n+]1cc(Br)cc(Br)c1)c1ccc(I)cc1,.,.,i,?,.,.
COCCOC(=O)c1[nH]c2c(c1C)C(=O)CC(c1cc(OC)ccc1OC)C2 (centres undefined),13µM*,?,?,8.2µM*,0%,-19%
COC(=O)c1cc2oc(C)cc2n1CC(=O)Nc1ccc(C)cc1C,.,.,i,i,.,19%
CCCC(=O)Nc1nc2ccc(NC(=O)c3ccccc3F)cc2s1,8.2µM*,6.5µM*,1.8µM*,2.1µM*,0%,1%
COc1ccc2nc(NC(=O)CSc3nccc(C)n3)sc2c1,-4%,14%,23µM*,i,-3%,-20%
Cc1ccccc1Cn1nc(C)c(NC(=O)c2sc3ccccc3c2Cl)c1C,10%,?,13µM*,?,-3%,23%
c1cc(SC2CCCCC2)cc(-c2nc3cnccn3c2NC2CCCCC2)c1,3.3µM*,5.8µM*,?,?,16%,-26%
CCN=C1S/C(=C\c2ccc(O)c(OCC)c2)C(=O)N1CC,?,?,18µM*,i,0%,-25%
CN1CCN(c2ncc3c(n2)CCN(Cc2ccccc2Cl)C3)CC1,.,.,i,i,.,25%
OC1CCN(c2cc(-c3ccccc3)nc3cc(-c4ccc(F)cc4)nn23)CC1,1%,16%,i,i,-2%,25%
O=C(N/N=C/c1ccc(N2CCOCC2)cc1)c1ccc(NS(=O)(=O)c2cccs2)cc1,-2%,-1%,i,?,0%,4%
c1nc(N2CCCCCC2)c2[nH]cnc2n1,-6%,16%,23µM*,i,-2%,-7%
CC(=NNC(=S)N(Cc1ccccn1)Cc1ccccn1)c1cnccn1,?,4.6µM*,13µM*,?,-4%,?
CCOc1ccc(N2C(=O)C3C(c4ccccc4)=NN(c4ccccc4)C3C2=O)cc1 (centres undefined),-690%,24%,i,i,-3%,5%
NC(=O)c1cccc(-c2ccnc3c2CC(C(=O)NCCC(F)(F)F)O3)c1 (centres undefined),.,.,i,i,.,.
Cc1cc2nn(-c3cccc4ccccc34)nc2cc1NC(=O)c1cccs1,-1%,9%,16µM*,i,-6%,-8%
COc1ccc(OC)c(C2CC(=O)c3c([nH]c(C(=O)OC4CCC(C)CC4)c3C)C2)c1 (centres undefined),.,.,?,?,.,-12%
O=C(CCl)N1c2ccccc2SCC1c1ccccc1 (centres undefined),15µM*,7.3µM*,i,?,-6%,-15%
COc1cc(C(=O)Nc2nc3ccccc3s2)ccc1OCc1c(C)noc1C,16µM*,?,i,?,1%,7%
COc1ccc(-n2c(C)cc(C(=O)COc3ccc(C)nc3[N+](=O)[O-])c2C)cc1,?,21µM*,?,?,-3%,-10%
C=CCn1c(SCc2c(C)noc2C)nc2sc3c(c2c1=O)CCCC3,?,9.2µM*,23µM*,18µM*,0%,6%
Cc1cccc(C(=O)NNc2ncnc3c2cnn3-c2ccc(C)c(Cl)c2)c1,.,.,i,i,.,18%
O=C(C1CCN(S(=O)(=O)N2CCC3(CC2)OCCO3)CC1)N1CCc2ccccc2C1,-7%,-4%,9.2µM*,i,-2%,-19%
COc1cccc2c(C)cc3nnc(SCC(=O)Nc4ccc(C)cc4)n3c12,.,.,.,.,.,-10%
COc1ccc(Nc2c3c(nc4ccccc24)CCCC3)cc1OC,-1%,2%,?,?,-4%,-12%
Cc1ccc(/C=N/NC(=O)c2cc(-c3cccnc3)nc3ccccc23)cc1,2.6µM*,23µM*,2.9µM*,2.9µM*,-2%,11%
COc1ccc(-c2nc(C#N)c(N3CCCCCC3)o2)cc1OC,4%,?,8.2µM*,i,-4%,-11%
COc1ccc(NC(=O)c2c3c(nc4ccccc24)CCC3)cc1,2%,0%,i,i,-7%,40%
CCc1ccccc1NC(=O)Cn1c(C(=O)OC)cc2oc(C)cc21,.,.,i,i,.,18%
